# Data reported in PubChem BioAssay.
# A number with no mark means an inactive call. Active and inactive are the calls of the source. Rule as the data show it, unless noted: active = inhibition above about 36%; inactive = the rest.
# Assays:
# [1] = tested on: transactivating tegument protein VP16 (Human herpesvirus 1); experiment: compounds suppressing VP16-driven luciferase signal – cell-based, luminescence, single concentration, counter-screen for SRC2 inhibitor project (AID 652007); details: cell-based VP16 transactivation luciferase reporter, at 8.9 µM, active compounds read high
# [2] = target: Nuclear receptor coactivator 2 (Homo sapiens) (UniProt Q15596); experiment: inhibition of GAL4-SRC2 driven luciferase expression – cell-based, luminescence, HEK293, triplicate, confirmation (AID 652008;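 active = mean inhibition above 46.5%, the solvent-only control mean plus 3 SD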;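 also: 0% = DMSO-treated cells and 100% = Gossypol at 36 µM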); details: HEK293 GAL4-SRC2 luciferase reporter, at 8.9 µM, active compounds read high
# Nuclear receptor coactivator 2 (Homo sapiens), sequence (Q15596 whole entry, looked up, the tested form may be a part): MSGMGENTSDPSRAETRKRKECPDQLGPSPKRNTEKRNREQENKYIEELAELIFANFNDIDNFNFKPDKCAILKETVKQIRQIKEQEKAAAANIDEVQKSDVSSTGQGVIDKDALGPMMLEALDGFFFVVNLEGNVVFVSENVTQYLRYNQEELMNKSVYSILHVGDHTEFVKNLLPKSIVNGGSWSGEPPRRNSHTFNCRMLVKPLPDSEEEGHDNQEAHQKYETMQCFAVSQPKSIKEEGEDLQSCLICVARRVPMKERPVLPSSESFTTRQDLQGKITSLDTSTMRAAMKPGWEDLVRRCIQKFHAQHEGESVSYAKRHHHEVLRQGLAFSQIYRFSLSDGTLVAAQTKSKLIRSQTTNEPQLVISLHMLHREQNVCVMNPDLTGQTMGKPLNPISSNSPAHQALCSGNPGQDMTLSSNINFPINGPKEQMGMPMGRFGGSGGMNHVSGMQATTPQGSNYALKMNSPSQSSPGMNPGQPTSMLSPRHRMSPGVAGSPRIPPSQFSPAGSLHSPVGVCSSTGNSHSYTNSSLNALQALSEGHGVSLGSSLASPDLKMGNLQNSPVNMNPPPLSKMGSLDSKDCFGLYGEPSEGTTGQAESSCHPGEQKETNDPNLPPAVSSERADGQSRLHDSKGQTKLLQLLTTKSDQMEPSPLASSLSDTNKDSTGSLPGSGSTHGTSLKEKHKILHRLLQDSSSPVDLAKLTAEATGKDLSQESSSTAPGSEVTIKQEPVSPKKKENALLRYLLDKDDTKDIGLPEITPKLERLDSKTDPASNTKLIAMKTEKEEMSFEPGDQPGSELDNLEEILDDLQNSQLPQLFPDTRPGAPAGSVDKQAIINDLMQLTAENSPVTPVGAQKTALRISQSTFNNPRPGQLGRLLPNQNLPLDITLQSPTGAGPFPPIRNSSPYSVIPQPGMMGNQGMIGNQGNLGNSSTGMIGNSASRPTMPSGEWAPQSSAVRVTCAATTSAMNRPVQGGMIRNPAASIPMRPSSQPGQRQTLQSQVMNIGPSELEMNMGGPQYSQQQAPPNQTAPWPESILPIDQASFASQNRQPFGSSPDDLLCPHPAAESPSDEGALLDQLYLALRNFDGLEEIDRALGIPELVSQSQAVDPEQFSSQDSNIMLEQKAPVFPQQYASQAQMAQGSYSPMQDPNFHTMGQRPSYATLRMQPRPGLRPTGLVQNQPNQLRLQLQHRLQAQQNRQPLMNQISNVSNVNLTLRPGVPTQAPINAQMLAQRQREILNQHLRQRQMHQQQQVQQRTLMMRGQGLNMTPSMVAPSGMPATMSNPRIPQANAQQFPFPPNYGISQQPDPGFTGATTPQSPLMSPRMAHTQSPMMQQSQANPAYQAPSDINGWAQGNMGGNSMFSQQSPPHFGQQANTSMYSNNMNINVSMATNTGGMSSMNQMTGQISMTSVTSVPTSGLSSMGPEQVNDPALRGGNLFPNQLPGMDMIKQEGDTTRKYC
Structure (SMILES),inhibition [1],inhibition [2]
CC1=CC(C)(C)Nc2ccc(OC(=O)CN3C(=O)c4ccccc4C3=O)cc21,-37.1%,26.9%
CCOc1ccc(-c2cc(CCCC(=O)NCCc3ccc(OC)c(OC)c3OC)no2)cc1,12.8%,34.7%
CC(=O)Nc1cc(-c2ccc(C(=O)NC3CC3)cc2)cn2c(-c3cccc(C(F)(F)F)c3)cnc12,-9.85%,-1.25%
CCOc1cccc(NC(=O)C2CC(=O)N(c3ccc(F)cc3)C2)c1 (stereo not given),6.75%,-14.1%
CCOC(=O)c1ccc(-c2ccc(N3C(c4cccc(OC)c4)=Cc4ccc(F)cc4C3CC(C)=O)cc2)cc1F (stereo not given),-0.77%,21.3%
Cc1nc(SCc2ccc(C(=O)O)cc2)nc2c1CCCC2,10.8%,23.6%
COc1cc(NC(=O)C2CC(c3c(F)cccc3Cl)=NO2)cc(OC)c1OC (stereo not given),-4.58%,4.43%
N#Cc1c(N)nc2c(c1N)CC(C(F)(F)F)O2 (stereo not given),-1.62%,12%
COc1cccc(NC(=O)Nc2nnc(CC(=O)Nc3ccccc3)s2)c1,-11%,21.1%
COc1ccc2c(c1)/C(=C\c1cccc(/C=C3/C(=O)Nc4ccc(OC)cc43)n1)C(=O)N2,90.5% (active),76.2% (active)
C=CC[C@]12CC=CC(=O)[C@@]1(O)O[C@H](c1ccc(OC)c(OC)c1)[C@H]2C,22.7%,32%
O=C1C2CCCN2C(=S)N1C1CCCCC1 (stereo not given),1.86%,3.89%
Cc1ccc(S(=O)(=O)N2[C@@H](c3ccc4c(c3)OCO4)C(C(=O)O)=C[C@H]2C(C)(C)C)cc1,-12.9%,1.95%
CCOc1ccc(-c2cc(CCCC(=O)NCCCOC)no2)cc1,38.5% (active),52% (active)
O=C(Nc1cccc(F)c1)c1cccnc1,1.51%,-2.72%
CC(C)[C@H](CO)Nc1nc(NCc2ccc(S(N)(=O)=O)cc2)c2ncn(C(C)C)c2n1,14.3%,37.8%
Cc1ccc2cccc(NS(=O)(=O)c3ccccc3)c2n1,75.5% (active),-19.5%
CCCn1c(CC)nc([N+](=O)[O-])c1Sc1ccc(F)cc1,-3.5%,13.2%

Structure (SMILES),inhibition [1],inhibition [2]
CC1=CC(C)(C)Nc2ccc(OC(=O)c3cccnc3)cc21,-32.4%,39.7%
O=[N+]([O-])c1cccc2c(N3CCCC3)ccnc12,11.7%,-23.4%
Cc1cc2nc(Sc3c([N+](=O)[O-])nc(C)n3Cc3ccccc3)[nH]c2cc1C,5.05%,30.7%
CCCC(=O)NC(c1ccccc1)c1ccc2cccnc2c1O (stereo not given),-0.88%,33.3%
O=C(CN1CCN(CC(=O)Nc2ccccc2Cc2ccccc2)CC1)Nc1ccccc1Cl,11.3%,4.85%
Nn1c(SCC(=O)Nc2cccc3ccccc23)nnc1-c1cc(-c2ccc(Cl)cc2)n[nH]1,51% (active),15.4%
O=C(COc1ccc([N+](=O)[O-])cc1)Nc1ccc(C(=O)NCc2cccnc2)cc1,-13.3%,27.8%
COc1cc(/C=C/C(=O)c2ccc3c(c2)OCCO3)cc(OC)c1OC,5.55%,29.2%
Cc1cccc(N2CC(C(=O)NC3CCCCCC3)CC2=O)c1C (stereo not given),-3.4%,-3.61%
O=C(O)CCC(=O)Nc1cccc(-c2csc(-c3ccccc3)n2)c1,47.1% (active),34.6%
O=C(CCl)Nc1ccc(C(=O)NCC2COc3ccccc3O2)cc1 (stereo not given),71.2% (active),39.9%
CN1CCN(c2ccc(NC(=O)c3cc(S(N)(=O)=O)ccc3N3CCOCC3)cc2)CC1,-1.08%,-8.5%
COc1cc(-c2nnc(-c3cc(-c4ccccc4)nc4ccccc34)o2)cc(OC)c1OC,-13.1%,-5.55%
O=C(CCCc1cccs1)N1CCN(S(=O)(=O)c2ccccc2Br)CC1,-1.31%,-4.17%
C=C(C(=O)c1ccccc1)C(c1ccccc1)C(C)C(=O)c1ccccc1 (stereo not given),28.8%,31.4%
O=C(CCl)Nc1ccccc1C(=O)NCc1ccccc1,0.94%,42.9%
Cc1csc2ncnc(N3CCN(C(=O)Nc4ccc(OC(F)(F)F)cc4)CC3)c12,1.45%,26.6%
